Test [1] is described as follows: APR_HepG2_CellCycleArrest_24hr: Apredica 24-hour HepG2 Assay for Cell Cycle Arrest (AID 2282905).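 Note: cell cycle arrest scored as ratio of 2N to 4N nuclear DNA content.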 To be noted: imaging, actives raise or lower the signal. In outline: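 After 24 h exposure at 0.39–200 uM in 0.5% DMSO, fixed cells received Hoechst 33342 staining. Imaging quantified per-nucleus DNA content; gain or loss fitted against DMSO controls.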
Test [2] in a line: APR_HepG2_NuclearSize_24hr: Apredica 24-hour HepG2 Assay for Nuclear Size (AID 2282907). To be noted: high-content imaging, actives raise or lower the signal. In outline: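 Nuclear size from Hoechst 33342-stained, formaldehyde-fixed HepG2 nuclei imaged by high-content microscopy, after 24 h dosing at ten concentrations from 0.39 to 200 uM in 0.5% DMSO; gain or loss relative to DMSO baseline.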

Test [3] in a line: APR_HepG2_MicrotubuleCSK_24hr: Apredica 24-hour HepG2 Assay for Microtubule CSK Stabilty (AID 2282909). To be noted: HepG2 microtubule cytoskeleton imaging, actives raise or lower the signal. In outline:
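Fixed HepG2 cells were stained for alpha-tubulin and imaged after 24 hr exposure to ten concentrations spanning 0.39–200 uM in 0.5% DMSO. Signal change was fitted in both directions relative to DMSO; taxol was the positive control.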

Test [4] in a line: APR_HepG2_MitoticArrest_24hr: Apredica 24-hour HepG2 Assay for Mitotic Arrest (AID 2282910). The note with it: high-content imaging, actives raise or lower the signal. A digest of the protocol:
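HepG2, 24 hr dosing, 0.39–200 uM, 0.5% DMSO final. Formaldehyde-fixed, Triton-permeabilised, anti-phospho-histone H3 plus Hoechst. ArrayScan imaging at 20x; bidirectional fit vs DMSO baseline.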

A short description of test [5]: APR_HepG2_MitoMembPot_24hr: Apredica 24-hour HepG2 Assay for Mitochondrial Membrane Potential (AID 2282911). The note with it: imaging, actives raise or lower the signal. A digest of the protocol:
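Mitochondrial dye uptake (MitoTracker Red CMXRos, 250 nM, 30 min pre-fixation) in HepG2 after 24 hr compound exposure, 0.39–200 uM; ArrayScan images at 20x, activity fitted in both directions relative to DMSO.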

The nature of test [6]: APR_HepG2_MitoMass_24hr: Apredica 24-hour HepG2 Assay for Mitochondrial Mass (AID 2282912). The note with it: high-content imaging, actives raise or lower the signal. A digest of the protocol: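 Endpoint is MitoTracker Red CMXRos (250 nM, 30 min, pre-fixation) intensity from 20x high-content imaging, nuclei located by Hoechst. Human HepG2 cells received ten concentrations from 0.39 to 200 uM in 0.5% DMSO for 24 hr, duplicate wells. Bidirectional fit relative to DMSO.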

Test [7] is described as follows: APR_HepG2_p53Act_24hr: Apredica 24-hour HepG2 Assay for p53 Activation (AID 2282913).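 Note: p53 protein immunofluorescence averaged per cell in HepG2 with Hoechst nuclei.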 The note with it: high-content imaging, actives raise or lower the signal. A digest of the protocol:
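Following 24 hr dosing of HepG2 at 0.39–200 uM, the cells undergo formaldehyde fixation, Triton permeabilization and multiplexed antibody labeling that includes p53 (Cy5). Signal from the imaging is referenced to DMSO solvent controls.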

Test [8] can be described thus: APR_HepG2_CellCycleArrest_72hr: Apredica 72-hour HepG2 Assay for Cell Cycle Arrest (AID 2282914). The note with it: high-content imaging, actives raise or lower the signal. A digest of the protocol:
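Using multiplexed high-content imaging, HepG2 nuclei stained with Hoechst 33342 (2 ug/mL) were analysed for DNA content after fixation and permeabilization. Treatment lasted 72 hr across 0.39–200 uM in duplicate with final DMSO 0.5% v/v; DMSO served as negative control.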

Test [9] can be described thus: APR_HepG2_CellLoss_72hr: Apredica 72-hour HepG2 Assay for Cell Loss (AID 2282915). To be noted: high-content imaging. In outline:
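HepG2 cells exposed 72 h to compound at 0.39–200 uM (10 concentrations, duplicate) in 0.5% DMSO. Fixed with 3.7% formaldehyde and Hoechst 33342-stained. Imaged at 20x; nuclear count gives cell number, fitted bidirectionally versus DMSO.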

Molecules are shown by their SMILES. Calls of active or inactive are those of the source. Rule for the calls: active = hit-call score of the fitted dose curve at least 0.9, where 1 is the maximum; inactive = score below 0.9.

On to `CN(C)CCCN1c2ccccc2Sc2ccc(Cl)cc21`, for which the compound was classed as inactive in test [1], in test [3] and in [5]. The AC50 in [2] was 129 µM (active); in test [4], 19.7 µM (active); in test [6], 31 µM (active); in test [7], 28.5 µM (active); in test [8], 102 µM (active); in test [9] it was 33.9 µM (active).
`CC(=O)OCC(COC(C)=O)OC(C)=O`: the result in test [1], in test [2], in test [3], in test [4], in [5] and in [6] was inactive. Moreover, the compound was classed as inactive in test [8] and in [9].
On to `O=C(NS(=O)(=O)/C=C/c1cccs1)c1ccc(F)cc1Br`, for which the compound was classed as inactive in [1], in [2], in [3], in [4], in [5] and in test [6]. Moreover, the outcome in [8] was inactive. The AC50 in test [9] was 80.8 µM (active).
With `O=C1NC(=O)C(c2ccccc2)(c2ccccc2)N1`, the call in [1], in test [2], in test [3], in test [4], in test [5] and in test [6] was inactive. In addition, the outcome in [8] and in test [9] was inactive.
For `COC(=O)[C@H]1[C@H]2C[C@@H]3c4[nH]c5cc(OC)ccc5c4CCN3C[C@H]2C[C@@H](OC(=O)c2cc(OC)c(OC)c(OC)c2)[C@@H]1OC`, the concentration at half-maximal activity (AC50) is 79 µM (active) in test [1]; 44.3 µM (active) in test [3]; 31.1 µM (active) in test [4]; 90.2 µM (active) in test [5]; 41.2 µM (active) in test [6]; 40.3 µM (active) in test [7]. Moreover, the AC50 in test [9] was 19.5 µM (active). For the same compound, the call in [2] and in [8] was inactive.
Take `O=C1OC(c2ccc(O)cc2)(c2ccc(O)cc2)c2ccccc21`: the AC50 in [1] is 81.1 µM (active); in test [4] it was 61.4 µM (active); in test [6] it was 92.7 µM (active); in [7], 51.8 µM (active); in [8] it was 55.9 µM (active); in [9], 102 µM (active). Besides, the result in test [2], in test [3] and in test [5] was inactive.
As for `CC1(C)C(=O)NC(=O)N1CO`, the call in test [1], in [2], in test [3], in test [4], in test [5] and in test [6] was inactive. Also, the outcome in test [7] and in test [8] was inactive. In test [9], the half-maximal activity concentration (AC50) is 120 µM (active).
As for `C/C=C/c1ccc(OC)cc1`, the result in test [1], in test [2], in [3], in test [4], in [5] and in test [6] was inactive. Moreover, the result in test [8] and in test [9] was inactive.
For the compound `CC(N)=O`, the result in test [1], in test [2], in test [3], in test [4], in [5] and in [6] was inactive. For the same compound, the compound was classed as inactive in [8]. For the same compound, the AC50 in test [9] is 115 µM (active).
On to `C=CCCCCCCCCCCCC`, for which the half-maximal activity concentration (AC50) was 69.9 µM (active) in [1], 99.4 µM (active) in test [7] and 87.6 µM (active) in test [9]. Further, the compound was classed as inactive in [2], in test [3], in [4], in test [5], in [6] and in [8].
Regarding `O=C1CCCCC1`, the result in test [1], in test [2], in [3], in test [4], in test [5] and in [6] was inactive. Also, the result in test [8] and in test [9] was inactive.
For `CC(C)c1cccc(C(C)C)c1`, the call in test [1], in [2], in test [3], in [4], in [5] and in [6] was inactive. The result in test [8] and in test [9] was inactive.
Take `Cc1cn([C@H]2C=C[C@@H](CO)O2)c(=O)[nH]c1=O`: the result in test [1], in test [2], in [3], in [4], in test [5] and in test [6] was inactive. In addition, the call in test [8] and in test [9] was inactive.
Regarding `Cc1ccc(C(C)(C)C)c(O)c1`, the compound was classed as inactive in test [1]. The AC50 is 112 µM (active) in [2]; 113 µM (active) in test [3]; 106 µM (active) in test [4]; 122 µM (active) in test [5]; 107 µM (active) in [6]; 110 µM (active) in test [7]. Also, the AC50 is 110 µM (active) in test [8] and 145 µM (active) in [9].
Regarding `CCCCC(CC)COP(=O)(OCC(CC)CCCC)OCC(CC)CCCC` (stereo unspecified), the compound was called inactive in [1], in [2], in test [3], in test [5], in test [6] and in test [8]. In addition, the AC50 is 48.2 µM (active) in [4], 71.1 µM (active) in [7] and 37.3 µM (active) in test [9].
In the case of `CSc1ccc(Oc2ccc(S(N)(=O)=O)cc2CN(C)C)cc1C`, the compound was classed as inactive in [1], in [2], in [3] and in [8]. Moreover, the AC50 was 88.9 µM (active) in [4], 100 µM (active) in test [5], 100 µM (active) in [6] and 108 µM (active) in test [9].
For `CCN(CC)CCOc1ccc(C(=C(Cl)c2ccccc2)c2ccccc2)cc1`, the call in [1] was inactive. For the same compound, the AC50 in [2] is 15.7 µM (active); in test [3] it was 81.2 µM (active); in test [4] it was 10.8 µM (active); in test [5], 0.0258 µM (active); in [6], 155 µM (active); in test [8] it was 26.5 µM (active). In addition, in test [9], the concentration at half-maximal activity (AC50) was 13.7 µM (active).
As to `CCCC(=O)O`, the compound was called inactive in [1], in test [2], in test [3], in test [4], in test [5] and in test [6]. Also, the compound was called inactive in test [8] and in [9].
Consider `CC(=O)O[C@]1(C(C)=O)CC[C@H]2[C@@H]3C=C(Cl)C4=CC(=O)[C@@H]5C[C@@H]5[C@]4(C)[C@H]3CC[C@@]21C`, for which the compound was called inactive in test [1], in test [2], in test [3], in test [4], in test [5] and in test [6]. Further, the outcome in test [8] and in [9] was inactive.
For the compound `CCCCC(CC)CO` (stereo unspecified), the compound was classed as inactive in test [1], in test [2], in test [3], in test [4], in test [5] and in [6]. The compound was called inactive in test [7], in [8] and in test [9].
Take `C/C=C/C=C/C(=O)O`: the call in [1], in test [2], in test [3], in test [4], in test [5] and in test [6] was inactive. Moreover, the AC50 was 71.5 µM (active) in test [8] and 83.7 µM (active) in [9].
In the case of `NC1CCCCC1`, the outcome in [1], in [2], in test [3], in test [4], in test [5] and in test [6] was inactive. The compound was called inactive in [8] and in test [9].
On to `CC(COCC(C)OC(=O)c1ccccc1)OC(=O)c1ccccc1` (stereo unspecified), for which the outcome in test [1], in test [2], in test [3], in test [4], in test [5] and in test [6] was inactive. Moreover, the call in test [8] and in test [9] was inactive.
As to `CS(=O)(=O)c1ccc([C@@H](C[C@H]2CCC(=O)C2)C(=O)Nc2cnccn2)cc1Cl`, the compound was called inactive in test [1], in test [2], in [3], in [4], in test [5] and in test [6]. In addition, the compound was called inactive in [7], in [8] and in test [9].

(Values after PubChem BioAssay (EPA / NIEHS).)
